# IEC-6 tox-1 = IEC-6 cytotoxicity, counter-screen for KLF5 inhibitors; luminescence viability; inhibition, % at 5 µM; 0.78% of 290,000 active; AID 1825; in the data active means inhibition above about 22%;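 further: 0% = plate median of test compound wells and 100% = cytotoxic reference compound wells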
# KLF5 inhibitor = kruppel-like factor 5 inhibition; DLD-1 KLF5 promoter-luciferase reporter, luminescence; 0.23% of 290,000 active; inhibition, % at 5 µM;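 active means inhibition above a per-plate limit of that plate's mean compound inhibition plus 3 SD, cut at about 60% in these data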;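 further: 0% = DMSO wells and 100% = LY294002 at 200 µM; higher means less KLF5 promoter-driven luciferase light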
# aSyn UTR inh = MLPCN primary screen, SNCA 5' untranslated region; 0.82% of 300,000 active; inhibition, % (tested at 7.5 µM); alpha-synuclein 5'UTR reporter, inhibitor activity; in the data active means inhibition above about 60%; inconclusive means no clear call, values can overlap the other calls;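 further: H4 neuroglioblastoma cells stably carrying SNCA 5'UTR luciferase fusion; 0% = DMSO wells and 100% = positive control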
# APP 5UTR inh = APP translation inhibition; SH-SY5Y APP 5'UTR-luciferase reporter, luminescence; inhibition, % at 2 µM; 0.82% of 190,000 active;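 active means inhibition above a set limit, derived from the sample mean plus 3 SD, cut at about 45% in these data; inconclusive means one replicate passes the limit while the other fails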
# BaF3 tox = parental Ba/F3 viability inhibition as JAK2V617F counter-screen | CellTiter-Glo ATP luminescence | inhibition, % at 5.6 µM | 1.1% of 220,000 active;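 active means inhibition above a per-campaign cutoff, the mean inhibition of all tested compounds plus 3 SD, cut at about 27% in these data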;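 further: 0% = DMSO wells and 100% = JAK Inhibitor I control wells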
# Ba/F3 V617F tox = lowers viability of Ba/F3 cells expressing EpoR and JAK2V617F | ATP luminescence | inhibition, % at 5.6 µM | 1.1% of 220,000 active | AID 1446;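 active means inhibition above the campaign mean plus 3 SD over all tested compounds, cut at about 24% in these data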;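 further: cytokine-independent growth of Ba/F3 cells driven by EpoR plus mutant JAK2; 0% = DMSO-treated cells and 100% = JAK inhibitor I control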
# KLF5 confirm = confirmation of KLF5 inhibitors; shares compounds with KLF5 inhibitor; DLD-1 KLF5 promoter firefly luciferase reporter, luminescence; inhibition, % at 4 µM; 79% of 610 active;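 active means inhibition above a set limit taken from the earlier primary screen, cut at about 63% in these data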;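 further: 0% = DMSO wells and 100% = LY294002 at 200 µM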
# IEC-6 tox-2 = rat IEC-6 cytotoxicity, KLF5 inhibitor counter-screen; shares compounds with KLF5 inhibitor; IEC-6 rat intestinal cells, viability luminescence; inhibition, % at 4 µM; 56% of 610 active; AID 1905; in the data active means inhibition above about 23%;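 further: cells exposed to compounds for 48 hours before viability read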
# An asterisk follows results filed as active; ? = inconclusive; . = not tested or not shown. Rows were chosen to be rich in hits. Some 2.2% of all compounds tested hit in one or more screens of this group.
SMILES,IEC-6 tox-1,KLF5 inhibitor,aSyn UTR inh,APP 5UTR inh,BaF3 tox,Ba/F3 V617F tox,KLF5 confirm,IEC-6 tox-2
C[n+]1cccc2cccc([O-])c21,-12,8,.,.,-2,-4,.,.
CCCOc1ccccc1C1CC(=O)Nc2cc3c(cc21)OCCO3 (stereo unspecified),81*,66*,103*,94*,77*,77*,83*,64*
COc1ccc(C(=O)NNC(=O)c2ccccn2)cc1,24*,77*,79*,-125,11,12,-127,1
C=C(C)COc1ccc(-c2[nH]ncc2-c2ccc(OC)cc2)c(O)c1,-1,3,7,.,0,-6,.,.
Cc1cccc(C(=O)Nc2ccc(S(=O)(=O)Nc3nc(C)cc(C)n3)cc2)c1,-16,-53,11,.,.,.,.,.
NC(=O)c1nsc(C(=O)N(Cc2ccccc2Cl)C(C(=O)NCC2CCCO2)c2ccc(O)cc2)c1N (stereo unspecified),2,13,11,.,.,.,.,.
Cc1ccccc1CN1C(=O)c2ccccc2S1(=O)=O,-1,-16,-18,.,.,.,.,.
COc1cccc(/C=N/NC(=O)C(=O)N/N=C/c2cccc(OC)c2O)c1O,4,-5,.,1,1,-1,.,.
COc1ccc(/C=N/NC(=O)CCn2c3ccccc3c3ccccc32)cc1O,10,74*,19,87*,71*,78*,79*,12
COc1cccc(/C=N/Nc2ccc(C(=O)O)cc2)c1O,-5,100*,113*,80*,3,1,111*,-7
O=C(N/N=C/c1c(O)ccc2ccccc12)c1ccc(Br)o1,12,68*,106*,.,.,.,86*,8
CC/C(=N\NC(=O)c1ccc2c(c1)OCO2)C12CC3CC(CC(C3)C1)C2,6,-34,12,6,8,5,.,.
CC(C)(C)C(=O)NC(=S)Nc1cccc(C(=O)O)c1,-4,-182,-161,-86,10,1,.,.
Cc1ccc(-c2c[n+](CC(=O)OCc3ccccc3)c3n2CCC3)cc1,-3,-22,18,-23,4,0,.,.
Cc1ccc(S(=O)(=O)Nc2cc(Cl)c(O)c3ncccc23)cc1,6,68*,77*,.,.,.,79*,7
O=C(N/N=C/c1cn(Cc2ccccc2)c2ccccc12)c1ccncc1,4,-11,58,-4,12,0,.,.
COc1ccc(S(=O)(=O)N2CCCC2CNC(=O)C(=O)NCc2ccco2)cc1 (stereo unspecified),.,.,-8,.,.,.,.,.
N#CCCN(Cc1cccnc1)C(=S)NC(=O)C1CC1,-2,-46,25,-4,4,-4,.,.
Cc1cccc(OCC(=O)Nc2cc(NC(=O)COc3cccc(C)c3C)cc(C(=O)O)c2)c1C,4,-21,-10,.,.,.,.,.
Cc1cc(C)cc(NC(=O)c2cccnc2)c1,-2,-30,3,.,.,.,.,.
COc1ccc2cc3c(N)nn(C(=O)c4ccc(F)cc4)c3nc2c1,-5,-30,-6,.,-1,-10,.,.
O=C(O)c1ccc(N/N=C/c2c[nH]c3ccccc23)cc1,-4,77*,79*,.,.,.,70*,7
O=[N+]([O-])c1ccc(N=Nc2c(Cl)cc(O)cc2Cl)cc1,13,33,?,.,95*,81*,58,22*
COC(=O)CCS(=O)(=O)c1nc(-c2ccccc2)cc(C(F)(F)F)n1,4,-23,-73,21,7,3,.,.
C=CCOC(=O)C1C(=O)CC(C)(O)C(C(=O)OCC=C)C1c1ccc(N(C)C)cc1 (stereo unspecified),-4,-31,-1,-3,6,1,.,.
SMILES,IEC-6 tox-1,KLF5 inhibitor,aSyn UTR inh,APP 5UTR inh,BaF3 tox,Ba/F3 V617F tox,KLF5 confirm,IEC-6 tox-2
Cc1ccc2occ(/C=N/NC(=O)c3ccccc3O)c(=O)c2c1,-11,64*,25,.,.,.,48,-6
O=C(NCCc1ccccc1F)c1ccc2c(c1)OCCO2,2,100*,108*,.,.,.,108*,0
CCOc1ccc(-c2ccc(SC)nn2)cc1,10,78*,76*,-77,12,10,60,14
CCCCC(=O)NC(c1ccc(N(CC)CC)cc1)c1ccc2cccnc2c1O (stereo unspecified),11,68*,68*,.,.,.,85*,44*
COc1ccc(-c2nsc3c(N4CCCCC4C)ncnc23)cc1 (stereo unspecified),-2,76*,90*,34,6,-1,92*,3
CCCC(=O)N1CCN(c2ccc(NC(=O)c3ccc(Br)o3)cc2)CC1,-4,-24,-59,-7,5,-1,.,.
Cc1cccc(N(C)Cc2nnc(-c3cccc(Br)c3)o2)c1,0,-5,3,.,.,.,.,.
COc1ccc(NC(=O)CSc2nnc(NC(=O)c3ccco3)s2)cc1OC,-2,-30,-4,.,.,.,.,.
CC(=O)NC1C(OC(=O)/C=C/c2ccccc2)OC(COC(C)=O)C(OC(C)=O)C1OC(C)=O (stereo unspecified),2,-9,-17,.,.,.,.,.
C=CCc1cccc(/C=N/NC(=O)c2ccc3nc[nH]c3c2)c1O,12,63*,43,.,.,.,46,27*
CC(C)(C)c1ccc(C(=O)NCCOc2ccccc2F)cc1,-7,65*,77*,.,.,.,33,2
O=C(NCCc1ccccc1)c1ccc2c(c1)OCO2,2,63*,91*,.,.,.,39,6
O=C(NCc1ccc(Cl)cc1)c1cccnc1,3,-31,0,11,5,6,.,.
O=C(O)c1ccc(N/N=C/c2ccc3nccnc3c2)cc1,3,98*,94*,.,2,5,103*,2
CN1CCN(C(=O)c2ccccc2NC(=O)c2ccccc2)CC1,-3,-36,-6,.,.,.,.,.
COc1cc(C(=O)c2cocc2C(=O)c2ccc3c(c2)OCO3)cc(OC)c1OC,77*,63*,67*,.,78*,71*,76*,54*
CCOc1ccccc1NS(=O)(=O)c1cn(C)nc1C,1,11,4,7,-2,-4,.,.
O=[N+]([O-])c1nn(-c2ccc3c(c2)OCCO3)n(O)c1=Nc1ccccc1,-3,72*,80*,38,9,2,82*,2
CC(C)(C)c1nc2sc3c(c2c(=O)o1)CCCC3,-3,69*,5,10,4,2,3,-6
Oc1c(CN2CCN(c3ccccc3)CC2)cc(Br)c2cccnc12,13,52,85*,.,12,20,57,15
COc1ccccc1N=Nc1ccc(O)c2ncccc12,4,75*,37,.,.,.,47,1
CCOC(=O)c1cnc(Nc2nc3ccccc3o2)nc1CN1CCN(c2ccccc2)CC1,-2,-14,.,-17,6,-1,.,.

# From PubChem
